Experimental data reported in the supplement of paper PMC11732987, “Enantioselective OTUD7B fragment discovery through chemoproteomics screening and high-throughput optimisation” (Communications Chemistry, 2025).

Columns and labels:
Assay in all cases: log2 ratio of Biotin-Ahx-Ub-VS probe labelling (fragment/DMSO); higher = less target engagement (more negative = stronger competition), active = hit call of the paper (q ≤ 0.05, log2 ratio ≤ -1)
Settings in all cases: compound concentration: 200 uM; treatment time: 3 h
USP19 = target: T1, USP19 (UniProt O94966)
T1 sequence (whole entry): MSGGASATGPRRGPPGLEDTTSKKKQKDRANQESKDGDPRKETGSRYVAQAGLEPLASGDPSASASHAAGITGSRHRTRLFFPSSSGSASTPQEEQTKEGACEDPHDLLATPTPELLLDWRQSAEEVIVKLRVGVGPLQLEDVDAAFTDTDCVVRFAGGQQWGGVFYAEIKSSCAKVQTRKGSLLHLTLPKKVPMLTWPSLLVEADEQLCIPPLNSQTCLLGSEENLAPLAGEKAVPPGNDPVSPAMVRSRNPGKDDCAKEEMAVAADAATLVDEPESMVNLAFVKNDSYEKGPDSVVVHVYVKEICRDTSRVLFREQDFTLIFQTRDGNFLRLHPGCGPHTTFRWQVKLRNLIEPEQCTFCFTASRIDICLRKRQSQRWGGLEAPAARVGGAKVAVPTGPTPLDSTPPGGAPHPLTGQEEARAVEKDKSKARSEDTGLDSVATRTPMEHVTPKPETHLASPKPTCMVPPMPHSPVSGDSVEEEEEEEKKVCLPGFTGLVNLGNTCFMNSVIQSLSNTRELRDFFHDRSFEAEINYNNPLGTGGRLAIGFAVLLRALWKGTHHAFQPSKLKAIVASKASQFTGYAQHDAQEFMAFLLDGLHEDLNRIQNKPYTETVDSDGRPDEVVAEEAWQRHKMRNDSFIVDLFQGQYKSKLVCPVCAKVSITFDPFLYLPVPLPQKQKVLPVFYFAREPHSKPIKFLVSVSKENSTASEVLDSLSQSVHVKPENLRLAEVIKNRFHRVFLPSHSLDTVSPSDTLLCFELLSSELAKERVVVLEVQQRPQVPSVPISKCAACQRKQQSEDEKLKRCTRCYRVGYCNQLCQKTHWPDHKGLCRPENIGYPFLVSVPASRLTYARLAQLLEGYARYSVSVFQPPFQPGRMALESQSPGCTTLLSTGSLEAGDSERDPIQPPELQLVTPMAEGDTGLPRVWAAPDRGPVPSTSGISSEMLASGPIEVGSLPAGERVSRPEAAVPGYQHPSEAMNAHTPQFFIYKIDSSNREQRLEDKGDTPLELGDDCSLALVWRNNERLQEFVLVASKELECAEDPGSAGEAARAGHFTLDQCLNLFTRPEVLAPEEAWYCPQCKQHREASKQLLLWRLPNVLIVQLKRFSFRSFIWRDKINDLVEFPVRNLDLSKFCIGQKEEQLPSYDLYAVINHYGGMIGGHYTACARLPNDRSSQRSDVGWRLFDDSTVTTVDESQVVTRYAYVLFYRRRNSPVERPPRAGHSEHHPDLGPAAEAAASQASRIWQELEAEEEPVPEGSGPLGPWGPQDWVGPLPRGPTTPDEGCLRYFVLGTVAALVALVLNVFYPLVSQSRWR
Procedure, shortened: (§1)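 The table lists average log2 ratios of fragment over vehicle, from an unpaired t-test on global-median-normalised Spectronaut label-free quantities. Proteins with ≥2 unique peptides were used. Samples were HEK293T lysate (495 µg) treated in triplicate with fragment at 200 µM or vehicle for 3 h, then with Biotin-Ahx-Ub-VS (0.5 µM final) for 1 h, with labelled DUBs NeutrAvidin-enriched and run by diaPASEF LC-MS/MS.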

USP22 = target: T2, USP22 (UniProt Q9UPT9)
T2 sequence (whole entry): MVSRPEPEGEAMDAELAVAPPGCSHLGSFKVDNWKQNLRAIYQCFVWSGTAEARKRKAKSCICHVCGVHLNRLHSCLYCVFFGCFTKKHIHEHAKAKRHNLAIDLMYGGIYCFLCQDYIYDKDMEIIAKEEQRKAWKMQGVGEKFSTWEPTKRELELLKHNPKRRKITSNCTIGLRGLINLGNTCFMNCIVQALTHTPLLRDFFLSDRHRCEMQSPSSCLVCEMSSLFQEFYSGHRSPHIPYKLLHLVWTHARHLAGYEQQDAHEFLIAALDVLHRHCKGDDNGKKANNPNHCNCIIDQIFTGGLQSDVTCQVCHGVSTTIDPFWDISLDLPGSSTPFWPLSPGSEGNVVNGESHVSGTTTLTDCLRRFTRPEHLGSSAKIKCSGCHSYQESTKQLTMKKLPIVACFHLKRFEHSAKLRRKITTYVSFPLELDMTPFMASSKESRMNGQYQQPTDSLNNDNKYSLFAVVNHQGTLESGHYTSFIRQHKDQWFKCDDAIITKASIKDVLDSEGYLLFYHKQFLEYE
Procedure, shortened: as §1

USP24 = USP24 (UniProt Q9UPU5)
Procedure, shortened: as §1

USP25 = target: T3, USP25 (UniProt Q9UHP3)
T3 sequence (whole entry): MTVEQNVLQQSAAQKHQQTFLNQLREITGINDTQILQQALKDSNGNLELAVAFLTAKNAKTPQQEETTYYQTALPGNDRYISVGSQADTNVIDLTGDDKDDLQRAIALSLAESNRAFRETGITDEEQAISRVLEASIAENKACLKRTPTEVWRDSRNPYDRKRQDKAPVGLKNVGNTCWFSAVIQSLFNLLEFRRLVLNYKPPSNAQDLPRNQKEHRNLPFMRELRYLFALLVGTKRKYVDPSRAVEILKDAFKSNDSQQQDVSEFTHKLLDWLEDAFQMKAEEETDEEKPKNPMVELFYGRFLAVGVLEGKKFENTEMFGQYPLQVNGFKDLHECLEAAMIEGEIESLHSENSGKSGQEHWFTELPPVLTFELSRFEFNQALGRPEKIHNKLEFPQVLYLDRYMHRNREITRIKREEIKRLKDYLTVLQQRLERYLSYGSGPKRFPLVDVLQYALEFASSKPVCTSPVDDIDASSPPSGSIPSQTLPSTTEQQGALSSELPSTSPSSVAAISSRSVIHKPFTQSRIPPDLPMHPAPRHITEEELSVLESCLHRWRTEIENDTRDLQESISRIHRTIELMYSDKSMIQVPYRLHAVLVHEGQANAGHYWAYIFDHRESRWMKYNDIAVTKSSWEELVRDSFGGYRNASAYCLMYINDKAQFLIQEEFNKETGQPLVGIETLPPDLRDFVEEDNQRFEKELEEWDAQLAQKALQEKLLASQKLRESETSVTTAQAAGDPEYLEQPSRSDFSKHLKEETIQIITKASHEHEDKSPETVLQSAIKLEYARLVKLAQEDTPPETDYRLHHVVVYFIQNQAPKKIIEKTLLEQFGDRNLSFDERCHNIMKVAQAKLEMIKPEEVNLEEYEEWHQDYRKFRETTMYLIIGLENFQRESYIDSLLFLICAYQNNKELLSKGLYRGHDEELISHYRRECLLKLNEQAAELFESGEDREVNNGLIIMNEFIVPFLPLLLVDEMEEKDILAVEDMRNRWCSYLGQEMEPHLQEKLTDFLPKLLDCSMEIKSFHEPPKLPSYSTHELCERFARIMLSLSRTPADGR
Procedure, shortened: as §1

USP28 = target: T4, USP28 (UniProt Q96RU2)
T4 sequence (whole entry): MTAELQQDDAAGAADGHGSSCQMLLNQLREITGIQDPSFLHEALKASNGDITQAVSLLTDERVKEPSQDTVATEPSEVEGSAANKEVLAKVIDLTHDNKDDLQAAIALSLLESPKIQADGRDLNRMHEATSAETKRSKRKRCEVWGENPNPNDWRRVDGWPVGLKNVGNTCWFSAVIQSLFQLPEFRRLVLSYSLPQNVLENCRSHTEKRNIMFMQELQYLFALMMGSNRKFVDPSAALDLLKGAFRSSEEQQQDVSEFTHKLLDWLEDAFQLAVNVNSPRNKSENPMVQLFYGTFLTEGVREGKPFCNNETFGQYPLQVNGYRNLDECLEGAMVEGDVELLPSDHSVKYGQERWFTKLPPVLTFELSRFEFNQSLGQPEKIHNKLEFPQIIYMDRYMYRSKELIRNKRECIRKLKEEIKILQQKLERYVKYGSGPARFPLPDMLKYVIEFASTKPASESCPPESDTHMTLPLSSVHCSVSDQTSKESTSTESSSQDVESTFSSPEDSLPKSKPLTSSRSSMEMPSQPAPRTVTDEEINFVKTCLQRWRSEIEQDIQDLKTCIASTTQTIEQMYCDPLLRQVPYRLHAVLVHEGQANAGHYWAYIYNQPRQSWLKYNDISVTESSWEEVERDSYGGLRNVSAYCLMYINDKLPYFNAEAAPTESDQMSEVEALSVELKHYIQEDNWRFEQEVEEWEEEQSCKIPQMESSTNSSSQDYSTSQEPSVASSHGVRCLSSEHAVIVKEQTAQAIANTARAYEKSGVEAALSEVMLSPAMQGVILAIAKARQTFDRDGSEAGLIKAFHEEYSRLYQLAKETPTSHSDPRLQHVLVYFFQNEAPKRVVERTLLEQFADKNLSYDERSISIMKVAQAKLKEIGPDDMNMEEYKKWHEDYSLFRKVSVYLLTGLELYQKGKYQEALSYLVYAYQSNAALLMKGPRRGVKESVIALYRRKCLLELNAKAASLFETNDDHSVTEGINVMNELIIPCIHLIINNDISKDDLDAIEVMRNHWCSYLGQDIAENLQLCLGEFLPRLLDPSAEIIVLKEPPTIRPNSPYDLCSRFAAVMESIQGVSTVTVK
Procedure, shortened: as §1

Measured: log2 ratio of Biotin-Ahx-Ub-VS probe labelling

Chain of USP24 (Q9UPU5 whole entry): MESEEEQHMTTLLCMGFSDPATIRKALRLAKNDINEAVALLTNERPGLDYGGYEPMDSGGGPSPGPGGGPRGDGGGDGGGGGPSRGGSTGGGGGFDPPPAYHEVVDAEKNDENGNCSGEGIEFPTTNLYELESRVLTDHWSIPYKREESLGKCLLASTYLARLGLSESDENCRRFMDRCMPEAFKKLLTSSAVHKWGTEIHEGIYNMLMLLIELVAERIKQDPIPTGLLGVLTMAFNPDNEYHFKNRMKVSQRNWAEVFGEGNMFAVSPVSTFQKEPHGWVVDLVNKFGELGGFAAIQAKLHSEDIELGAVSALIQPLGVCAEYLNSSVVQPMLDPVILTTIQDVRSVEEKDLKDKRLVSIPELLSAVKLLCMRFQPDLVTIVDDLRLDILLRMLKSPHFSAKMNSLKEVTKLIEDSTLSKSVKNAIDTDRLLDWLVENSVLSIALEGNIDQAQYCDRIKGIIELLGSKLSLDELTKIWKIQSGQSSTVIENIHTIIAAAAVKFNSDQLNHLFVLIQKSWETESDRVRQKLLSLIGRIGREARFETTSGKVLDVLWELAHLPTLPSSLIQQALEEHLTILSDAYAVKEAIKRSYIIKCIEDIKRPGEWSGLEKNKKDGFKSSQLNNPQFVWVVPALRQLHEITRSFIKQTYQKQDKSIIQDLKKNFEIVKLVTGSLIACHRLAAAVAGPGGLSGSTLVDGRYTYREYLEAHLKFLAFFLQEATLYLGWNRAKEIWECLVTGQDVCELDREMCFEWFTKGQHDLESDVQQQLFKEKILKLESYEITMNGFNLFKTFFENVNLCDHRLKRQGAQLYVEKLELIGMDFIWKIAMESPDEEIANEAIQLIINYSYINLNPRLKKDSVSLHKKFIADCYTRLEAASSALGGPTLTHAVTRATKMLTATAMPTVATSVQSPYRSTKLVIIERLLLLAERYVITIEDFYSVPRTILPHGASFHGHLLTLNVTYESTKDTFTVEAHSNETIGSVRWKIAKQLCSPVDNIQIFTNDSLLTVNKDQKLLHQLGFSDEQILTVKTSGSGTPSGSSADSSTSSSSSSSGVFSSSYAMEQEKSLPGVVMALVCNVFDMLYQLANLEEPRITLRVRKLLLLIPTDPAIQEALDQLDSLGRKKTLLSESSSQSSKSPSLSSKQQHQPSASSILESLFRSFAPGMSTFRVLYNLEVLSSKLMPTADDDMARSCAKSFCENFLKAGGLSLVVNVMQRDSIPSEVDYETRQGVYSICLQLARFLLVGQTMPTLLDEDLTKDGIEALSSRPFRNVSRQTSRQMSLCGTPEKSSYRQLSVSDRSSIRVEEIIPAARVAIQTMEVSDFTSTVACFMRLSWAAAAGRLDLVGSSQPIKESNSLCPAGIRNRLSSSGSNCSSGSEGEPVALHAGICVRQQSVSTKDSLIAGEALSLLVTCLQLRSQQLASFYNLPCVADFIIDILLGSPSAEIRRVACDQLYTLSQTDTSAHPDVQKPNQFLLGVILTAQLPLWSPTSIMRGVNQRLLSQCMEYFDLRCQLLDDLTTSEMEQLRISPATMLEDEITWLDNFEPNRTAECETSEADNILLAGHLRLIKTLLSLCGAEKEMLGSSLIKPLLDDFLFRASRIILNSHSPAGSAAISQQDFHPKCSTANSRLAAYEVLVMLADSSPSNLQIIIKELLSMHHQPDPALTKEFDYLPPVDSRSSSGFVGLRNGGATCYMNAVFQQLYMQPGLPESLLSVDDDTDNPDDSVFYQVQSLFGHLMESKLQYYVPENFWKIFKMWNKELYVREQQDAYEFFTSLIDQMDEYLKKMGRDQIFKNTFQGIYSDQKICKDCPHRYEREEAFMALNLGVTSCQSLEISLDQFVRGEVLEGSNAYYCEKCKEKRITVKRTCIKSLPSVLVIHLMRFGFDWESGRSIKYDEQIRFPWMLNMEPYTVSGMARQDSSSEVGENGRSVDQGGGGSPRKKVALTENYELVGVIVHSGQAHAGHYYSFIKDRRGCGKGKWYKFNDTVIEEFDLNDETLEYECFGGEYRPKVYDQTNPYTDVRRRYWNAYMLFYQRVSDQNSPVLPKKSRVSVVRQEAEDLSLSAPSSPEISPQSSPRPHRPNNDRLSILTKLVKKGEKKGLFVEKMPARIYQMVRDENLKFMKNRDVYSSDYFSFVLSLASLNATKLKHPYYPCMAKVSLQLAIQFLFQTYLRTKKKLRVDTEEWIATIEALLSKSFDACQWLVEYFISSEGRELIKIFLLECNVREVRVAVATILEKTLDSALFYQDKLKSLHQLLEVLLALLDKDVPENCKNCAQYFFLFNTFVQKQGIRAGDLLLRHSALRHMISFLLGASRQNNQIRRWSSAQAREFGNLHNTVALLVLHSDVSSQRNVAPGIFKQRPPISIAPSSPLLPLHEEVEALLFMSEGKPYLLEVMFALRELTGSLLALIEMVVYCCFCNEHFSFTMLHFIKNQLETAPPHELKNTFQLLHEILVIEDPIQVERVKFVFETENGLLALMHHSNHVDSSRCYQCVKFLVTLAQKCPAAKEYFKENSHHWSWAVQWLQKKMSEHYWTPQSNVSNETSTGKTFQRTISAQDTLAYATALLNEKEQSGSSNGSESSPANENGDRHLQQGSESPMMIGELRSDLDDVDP

CNC(=O)C1(NC(=O)CCl)CCCCC1
inactive: USP19 0.162 | USP22 -0.0396 | USP24 0.0556 | USP25 -0.118 | USP28 -0.181
